This note sets out measurements from PubChem BioAssay AID1053124 (Broad Institute, 2014).

Results with a measured potency or affinity are listed apart. Active and inactive are the calls of the source.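 Rule for the calls: active = cell killing whose fitted half-effect concentration is at most twice the top valid dose tested; inconclusive = flat curve with 30 to 70% killing, or a poor fit; inactive = effect in the rising direction, plus the rest.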

This experiment in a line: A549 cell cytotoxicity, dose response, cytotoxicity control, ATP luminescence, cherry-pick, set 2 (AID 1053124). Particulars: A549 viability, ATP luminescence (CellTiter-Glo), 72 h; series mostly up to 26 µM.
As for `CCCCn1nc(NC(=O)c2cccs2)c2cc3cc(OC)ccc3nc21`, the result was inactive.

As to `CCOc1ccc(C2C(C#N)=C(N)Oc3cc(O)ccc32)cc1OCC` (centres undefined), the compound was called inactive. Turning to `CSCCC1(C(=O)O)NC(c2ccccc2O)C2C(=O)N(C(C)C)C(=O)C21` (centres undefined), the result was inactive. `C/C(=N\NC(=O)CC#N)c1cc2ccc(O)cc2oc1=O`: the compound was called inactive. Consider `S=C(NCC1CCCO1)N1CCN(Cc2ccccc2Cl)CC1` (centres undefined), for which the result was inactive. As for `CCOC(=O)c1c(NC(=O)CSc2ncccn2)sc2c1CCN(Cc1ccccc1)C2`, the compound was called inactive. Next, `COCCNC(=O)c1cc2c(=O)n3cccc(C)c3nc2n(Cc2ccncc2)c1=N`: “inactive”.

In the case of `CSC1=NSC2=NC(=O)/C(=C/c3coc4ccc(O)cc4c3=O)C(=N)N12`, the result was inactive.

Consider `Cc1ccc(-c2nc3ccsc3c(=O)[nH]2)cc1`, for which the compound was called inactive.

`O=C(C1=NN(c2ccccc2)C2C(=O)N(c3ccccc3)C(=O)C12)c1ccccc1` (centres undefined): the compound was called inactive. `Cc1ccc(S(=O)(=O)Nc2ccc(Nc3ccccc3)cc2)cc1`: the compound was classed as inactive.

Take `NC(=O)c1c(NC(=O)Cc2ccccc2)sc2c1CCN(Cc1ccccc1)C2`: the result was inactive. As for `Cc1cccn2c(=O)c3cc(C(=O)NCc4ccc(F)cc4)c(=N)n(CCCN4CCOCC4)c3nc12`, the outcome was inactive. Next, `O=c1oc2cc(O)ccc2cc1S(=O)(=O)c1ccccc1`: “inactive”.

For `CSc1ccc(Cl)c(C(=O)N2CCOc3ccccc32)c1`, the result was inactive. For `O=C(O)c1cccc(Nc2nc(-c3cc4ccccc4oc3=O)cs2)c1`, the outcome was inactive. On to `CCn1c(=N)c(S(=O)(=O)c2ccccc2)cc2c(=O)n3ccccc3nc21`, for which the outcome was inactive. To `Cc1c(O)ccc2cc(S(=O)(=O)c3ccccc3)c(=O)oc12` belongs “inactive”.

For the compound `Cc1c2c(n3c(nc4ccccc43)c1C#N)N(CCN1CCOCC1)CC2`, the call was inactive. On to `Cc1oc(/N=C/c2ccc(F)cc2)c(C#N)c1C`, for which the outcome was inactive.

Consider `CNC(=O)c1ccc(NC(=O)c2cccc(C(F)(F)F)c2)cc1`, for which the compound was called inactive. Regarding `Nc1ccc(C#Cc2ccc3c(=O)c4ccccc4oc3c2)cc1`, the compound was classed as inactive. As for `Cc1ccc(NC(=O)Nc2ccnc(-c3cccnc3)n2)cc1`, the outcome was inactive. As for `Cc1ccc2[nH]c3ccccc3c(=O)c2c1`, the call was inactive. For `COc1ccc(CNC(=O)c2sc(=O)n(Cc3ccc(C)cc3)c2C)cc1OC`, the compound was classed as inactive. To `Cc1noc(C)c1S(=O)(=O)N(CC(=O)N1CCCCCC1)c1ccc(C(C)C)cc1` belongs “inactive”; to `O=C(CCCn1c(=O)c2sccc2n(Cc2cc(=O)n3ccccc3n2)c1=O)NCc1ccco1`, “inactive”; to `CC1CCCCC1NC(=O)CN1C(=O)c2cccc(N)c2C1=O` (centres undefined), “inactive”. Next, `COC(=O)C1=CN(Cc2ccc(OC)c(OC)c2)C=C(C(=O)OC)C1c1cccc(F)c1`: “inactive”; `COc1ccccc1/C=N/Nc1nc(C)cc(=O)[nH]1`: “inactive”.

As to `COc1ccc(S(=O)(=O)Cc2ccc(C(=O)N3CCN(Cc4ccccc4)CC3)o2)cc1`, the result was inactive. Next, `Cn1c2ccccc2c(=O)c2ccc(F)cc21`: “inactive”; `Nc1cccc2c1C(=O)N(c1ccccc1)C2=O`: “inactive”; `CC(C)CCN1C(=O)c2cccc3c(N)ccc(c23)C1=O`: “inactive”.

On to `O=C(NS(=O)(=O)c1ccc(Cl)s1)c1ccccc1`, for which the result was inactive.

In the case of `Cc1cccn2c(=O)c(/C=C(\C#N)C(N)=O)c(Oc3ccccc3)nc12`, the outcome was inactive. As to `COC(=O)C1=CN(C)C=C(C(=O)OC)C1c1ccccc1Cl`, the call was inactive.

For the compound `N#Cc1c2ccc(O)cc2n2ccccc12`, the outcome was inactive. `O=C(O)c1ccc(-c2ccc(/C=C3\NC(=O)N(Cc4ccc(Cl)cc4)C3=O)o2)cc1`: the compound was called inactive.
